Experimental data published in PubChem BioAssay (NCI).
About 79,000 compounds went through this panel and 15% of them were active in at least one assay; those are over-represented in the sample as a whole. The source made the active and inactive calls. Cut-off read from the data, not from the text of the source: active = growth inhibition above about 70%; inactive = the rest.

Assays:
[1] = NCI Yeast Anticancer Drug Screen. Data for the rad52 strain (AID 147);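 note: 0% = growth of vehicle-treated control cultures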; conditions: S. cerevisiae rad52 mutant growth inhibition, active compounds read high
In short: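 Screen used a yeast mutant impaired in DNA repair. After compound exposure, growth was measured. Values reflect inhibition compared with vehicle-treated cells.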

[2] = NCI Yeast Anticancer Drug Screen. Data for the wt1 strain (AID 149);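 note: 0% = growth of vehicle-treated wt1 cultures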; conditions: S. cerevisiae wt1 strain (SPY 50644) growth inhibition, active compounds read high
In short: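 wt1 strain grown with compound or vehicle; inhibition taken from the growth difference.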

[3] = NCI Yeast Anticancer Drug Screen. Data for the rad50EPP+ strain (AID 151);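 note: 0% = growth of vehicle-treated control cultures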; conditions: S. cerevisiae rad50 mutant strain, active compounds read high
In short: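 Exposing the rad50EPP+ strain to each compound, growth was compared with vehicle-only cultures to give inhibition.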

[4] = NCI Yeast Anticancer Drug Screen. Data for the mgt1 strain (AID 153); conditions: S. cerevisiae mgt1 mutant growth inhibition, active compounds read high
In short: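 Genetically defined yeast (mgt1) treated with compound; inhibition of growth expressed against vehicle-treated controls.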

[5] = NCI Yeast Anticancer Drug Screen. Data for the rad50 strain (AID 155);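 note: 0% = growth of vehicle-only cultures of the same strain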; conditions: S. cerevisiae rad50 strain growth inhibition, active compounds read high
In short: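 DNA repair mutant yeast, compound exposure, growth read-out; inhibition is taken relative to vehicle.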

[6] = NCI Yeast Anticancer Drug Screen. Data for the mec2-1 strain (AID 157); conditions: S. cerevisiae mec2-1 strain, active compounds read high
In short: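 Readout is yeast growth inhibition, normalised to vehicle-treated controls, in the mec2-1 strain exposed to compound.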

[7] = NCI Yeast Anticancer Drug Screen. Data for the rad14 strain (AID 159);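 note: 0% = growth of vehicle-treated control cultures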; conditions: S. cerevisiae rad14 strain growth inhibition, active compounds read high
In short: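 DNA repair-defective yeast, compound-exposed; % growth inhibition derived by comparison with vehicle-treated controls.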

[8] = NCI Yeast Anticancer Drug Screen. Data for the sgs1 mgt1 strain (AID 161);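 note: 0% = growth of cultures given vehicle only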; conditions: S. cerevisiae sgs1 mgt1 strain, active compounds read high
In short: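 This yeast growth screen uses a strain with defined DNA-repair lesions; compound-treated growth is compared with vehicle-treated growth.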

[9] = NCI Yeast Anticancer Drug Screen. Data for the CLN2oe strain (AID 163);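 note: 0% = growth of vehicle-only control cultures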; conditions: S. cerevisiae CLN2oe strain, active compounds read high
In short: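 Values reflect how much compound exposure reduced yeast growth, referenced to vehicle-exposed cells. Assay organism is a strain with a defined genetic change affecting cell-cycle control.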

[10] = NCI Yeast Anticancer Drug Screen. Data for the bub3 strain (AID 167); conditions: S. cerevisiae bub3 mutant strain, active compounds read high
In short: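 In this screen, a yeast mutant lacking normal mitotic checkpoint function is challenged with compound. Relative growth versus vehicle gives the inhibition value.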

[11] = NCI Yeast Anticancer Drug Screen. Data for the wt2 strain (AID 169);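 note: 0% = growth of vehicle-treated yeast cultures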; conditions: S. cerevisiae wt2 strain growth inhibition, active compounds read high
In short: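 Values express reduction in yeast growth under compound treatment, referenced to vehicle-treated cells.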

[12] = NCI Yeast Anticancer Drug Screen. Data for the mlh1 strain (AID 171);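 note: 0% = growth of vehicle-treated control cultures of the same strain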; conditions: S. cerevisiae mlh1 strain growth inhibition, active compounds read high
In short: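 Steps: expose the defined-mutant yeast strain to compound; expose a parallel culture to vehicle; measure growth; express compound effect as inhibition relative to the vehicle culture.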

[13] = NCI Yeast Anticancer Drug Screen. Data for the sgs1 strain (AID 173);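 note: 0% = growth of vehicle-only control cultures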; conditions: S. cerevisiae sgs1 mutant, active compounds read high
In short: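 Treat defined-mutant yeast with compound; measure growth; calculate inhibition relative to vehicle-treated cells.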

[14] = NCI Yeast Anticancer Drug Screen. Data for the mlh1 rad18 strain (AID 175); conditions: S. cerevisiae mlh1 rad18 strain growth inhibition, active compounds read high
In short: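 Test agents were incubated with a yeast strain of defined genotype (DNA damage repair defect). Inhibition of growth was derived by comparison with vehicle-exposed cultures.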

[15] = NCI Yeast Anticancer Drug Screen. Data for the rad18 strain (AID 177); conditions: S. cerevisiae rad18 mutant growth inhibition, active compounds read high
In short: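 A genetically defined yeast mutant impaired in DNA damage repair was treated with test compounds, then its growth was measured against cultures receiving vehicle alone.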

[16] = at 5.0 µM (retest, dose inferred, filed as 0.5)
[17] = at 50.0 µM (retest, dose inferred, filed as 5.0)

Measured: growth inhibition

Cc1ccc2ccc3cccc4ccc1c2c34
active: [14]; at 50.0 µM 70.3% | [15]; at 100.0 µM 82%
inactive: [1]; at 1.2 µM -1% | [1]; at 3.7 µM 0% | [1]; at 11.0 µM 5% | [1]; at 33.0 µM 23% | [1]; at 100.0 µM 27% | [2]; at 1.2 µM -2% | [2]; at 3.7 µM -2% | [2]; at 11.0 µM -3% | [2]; at 33.0 µM 2% | [2]; at 100.0 µM 15% | [3]; at 1.2 µM -2% | [3]; at 3.7 µM 4% | [3]; at 11.0 µM 20% | [3]; at 33.0 µM 33% | [3]; at 100.0 µM 31% | [4]; at 1.2 µM -1% | [4]; at 3.7 µM -1% | [4]; at 11.0 µM -3% | [4]; at 33.0 µM -3% | [4]; at 100.0 µM 18% | [5]; at 1.2 µM 4% | [5]; at 3.7 µM 49% | [5]; [16] -1% | [5]; at 11.0 µM 21% | [5]; at 33.0 µM 37% | [5]; [17] 41% | [5]; at 50.0 µM 25.6% | [5]; at 100.0 µM 66% | [6]; at 1.2 µM -1% | [6]; at 3.7 µM 0% | [6]; [16] 3% | [6]; at 11.0 µM 2% | [6]; at 33.0 µM 13% | [6]; [17] 12% | [6]; at 50.0 µM 4.75% | [6]; at 100.0 µM 26% | [7]; at 1.2 µM 1% | [7]; at 3.7 µM 0% | [7]; at 11.0 µM 3% | [7]; at 33.0 µM 14% | [7]; at 100.0 µM 23% | [8]; [16] -3% | [8]; [17] 20% | [8]; at 50.0 µM 10.6% | [9]; at 1.2 µM -7% | [9]; at 3.7 µM -2% | [9]; at 11.0 µM -4% | [9]; at 33.0 µM -13% | [9]; at 100.0 µM 13% | [10]; at 1.2 µM -1% | [10]; at 3.7 µM 0% | [10]; [16] 2% | [10]; at 11.0 µM 2% | [10]; at 33.0 µM 26% | [10]; [17] 44% | [10]; at 50.0 µM 61.5% | [10]; at 100.0 µM 58% | [11]; at 1.2 µM -1% | [11]; at 3.7 µM 7% | [11]; at 11.0 µM -3% | [11]; at 33.0 µM -2% | [11]; at 100.0 µM 18% | [12]; at 1.2 µM -2% | [12]; at 3.7 µM -2% | [12]; at 11.0 µM -5% | [12]; at 33.0 µM 3% | [12]; at 100.0 µM 30% | [13]; at 1.2 µM -3% | [13]; at 3.7 µM -1% | [13]; at 11.0 µM 2% | [13]; at 33.0 µM 23% | [13]; at 100.0 µM 42% | [14]; [16] -3% | [14]; [17] 52% | [15]; at 1.2 µM -4% | [15]; at 3.7 µM 0% | [15]; at 11.0 µM 11% | [15]; at 33.0 µM 60%

S=C(Nc1ccc(Cl)cc1)SC1CCCCC1
inactive: [1]; at 1.2 µM 6% | [1]; at 3.7 µM 24% | [1]; at 11.0 µM 34% | [2]; at 1.2 µM 7% | [2]; at 3.7 µM 0% | [2]; at 11.0 µM 47% | [3]; at 1.2 µM 7% | [3]; at 3.7 µM 22% | [3]; at 11.0 µM 61% | [4]; at 1.2 µM 16% | [4]; at 3.7 µM 40% | [4]; at 11.0 µM 33% | [5]; at 1.2 µM -4% | [5]; at 3.7 µM 9% | [5]; [16] 12% | [5]; [17] 65% | [6]; at 1.2 µM -17% | [6]; at 3.7 µM 7% | [6]; [16] 1% | [6]; [17] 40% | [7]; at 1.2 µM -24% | [7]; at 3.7 µM -20% | [7]; at 11.0 µM 27% | [8]; [16] 18% | [9]; at 1.2 µM -2% | [9]; at 3.7 µM -7% | [9]; at 11.0 µM 43% | [10]; at 1.2 µM -18% | [10]; at 3.7 µM -36% | [10]; [16] 17% | [10]; at 11.0 µM 25% | [10]; [17] 51% | [11]; at 1.2 µM -35% | [11]; at 3.7 µM -22% | [12]; at 1.2 µM 4% | [12]; at 3.7 µM 19% | [12]; at 11.0 µM 50% | [13]; at 1.2 µM 0% | [13]; at 3.7 µM 2% | [13]; at 11.0 µM 51% | [14]; [16] -2% | [15]; at 1.2 µM -8% | [15]; at 3.7 µM -7% | [15]; at 11.0 µM 48%
active: [1]; at 33.0 µM 96% | [1]; at 100.0 µM 98% | [2]; at 33.0 µM 98% | [2]; at 100.0 µM 98% | [3]; at 33.0 µM 98% | [3]; at 100.0 µM 98% | [4]; at 33.0 µM 98% | [4]; at 100.0 µM 99% | [5]; at 11.0 µM 96% | [5]; at 33.0 µM 99% | [5]; at 50.0 µM 83.2% | [5]; at 100.0 µM 99% | [6]; at 11.0 µM 93% | [6]; at 33.0 µM 99% | [6]; at 50.0 µM 85.5% | [6]; at 100.0 µM 96% | [7]; at 33.0 µM 97% | [7]; at 100.0 µM 97% | [8]; [17] 79% | [8]; at 50.0 µM 86.5% | [9]; at 33.0 µM 96% | [9]; at 100.0 µM 99% | [10]; at 33.0 µM 93% | [10]; at 50.0 µM 83% | [10]; at 100.0 µM 98% | [11]; at 11.0 µM 78% | [11]; at 33.0 µM 99% | [11]; at 100.0 µM 98% | [12]; at 33.0 µM 98% | [12]; at 100.0 µM 99% | [13]; at 33.0 µM 98% | [13]; at 100.0 µM 98% | [14]; [17] 91% | [14]; at 50.0 µM 91.8% | [15]; at 33.0 µM 97% | [15]; at 100.0 µM 98%
